From PubChem BioAssay
Most compounds without a hit are left out; they make up all but 1.3% or so of the library.
LANA DNA inh = inhibitors of KSHV LANA C-terminal domain DNA binding | AID 504423 | inhibition, % at 9 µM | actives 0.078% (n = 340,000) | MBP-C-LANA/FAM-LBS DNA binding, fluorescence polarization;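 active = highest replicate inhibition at or above 60% at 9 µM, even if other replicates fall short; inactive = all replicates below 60% inhibition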;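 note: 0% = neutral control wells and 100% = 4 µM acridine orange control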
GLD-1 RNA inh = GLD-1-TGE RNA interaction inhibition (C. elegans) | inhibition, % at 5.96 µM | purified GLD-1 + fluorescein TGE RNA, fluorescence polarization | actives 0.44% (n = 320,000) | Q17339 | AID 2280;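 active = percent inhibition above a per-plate cutoff, the plate mean of test compounds plus 3 SD, cut at about 30% in these data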;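 note: 0% = DMSO wells with GLD-1 and probe and 100% = wells lacking GLD-1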
Target sequence (Q17339 whole entry, looked up): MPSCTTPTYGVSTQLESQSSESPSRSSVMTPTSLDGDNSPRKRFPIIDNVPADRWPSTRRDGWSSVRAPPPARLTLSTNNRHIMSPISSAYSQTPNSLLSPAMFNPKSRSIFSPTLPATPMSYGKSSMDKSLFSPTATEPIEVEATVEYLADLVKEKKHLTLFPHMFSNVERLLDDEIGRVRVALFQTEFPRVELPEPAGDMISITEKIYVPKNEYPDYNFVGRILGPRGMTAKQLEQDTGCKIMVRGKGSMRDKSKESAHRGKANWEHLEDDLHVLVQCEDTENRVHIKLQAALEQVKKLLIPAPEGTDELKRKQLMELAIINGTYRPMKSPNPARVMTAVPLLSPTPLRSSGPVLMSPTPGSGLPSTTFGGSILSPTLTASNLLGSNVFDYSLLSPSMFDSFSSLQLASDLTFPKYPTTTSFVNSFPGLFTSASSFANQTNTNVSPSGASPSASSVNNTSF
Bcl-xL primary = Bcl-xL (human) inhibition; inhibition, % at 10.9 µM; AID 2129; Q07817; GST-Bcl-xL / FITC-Bim BH3 peptide fluorescence polarization; actives 0.7% (n = 320,000);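 active = inhibition above the mean of all tested compounds plus 3 SD, cutoff set per campaign, cut at about 30% in these data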;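 note: 0% = DMSO wells and 100% = unlabeled Bim-BH3 peptide competitor; inhibitors lower millipolarization by displacing the labeled peptide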
Keap1-Nrf2 PPI = inhibitors of human Keap1-Nrf2 protein-protein interaction; inhibition, % at 9.4 µM; Keap1 Kelch-Nrf2 peptide fluorescence polarization, 1536-well; AID 504523; actives 0.15% (n = 340,000); Q14145; in the data active = inhibition above about 12%;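 note: human Keap1 Kelch domain with fluorescein labeled Nrf2 9mer peptide probe; 0% = neutral control wells and 100% = peptide positive control; higher means more block of Keap1 binding to Nrf2 peptide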
E coli Lon inh = inhibitors of E. coli Lon protease; purified E. coli Lon protease, fluorescence polarization; inhibition, % at 7.94 µM; actives 0.42% (n = 360,000); in the data active = inhibition above about 13%, passing the limit was not always enough;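 note: 0% = enzyme with probe and DMSO and 100% = no enzyme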
MCL1 BIM primary = MCL1-BIM-BH3 interaction inhibition (human); Q07820; GST-MCL1 / FITC-Bim-BH3 fluorescence polarization; inhibition, % at 10.9 µM; actives 0.68% (n = 320,000);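 active = inhibition above the mean inhibition of all tested compounds plus 3 SD, set per campaign, cut at about 40% in these data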;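 note: 0% = DMSO wells and 100% = unlabeled Bim-BH3 peptide control; higher means more loss of mP so more displacement of Bim peptide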
The depositor's hits bear a star; · = no result given.

SMILES	LANA DNA inh	GLD-1 RNA inh	Bcl-xL primary	Keap1-Nrf2 PPI	E coli Lon inh	MCL1 BIM primary
COC(=O)C(NS(=O)(=O)c1ccc(C)cc1)c1ccccc1 (stereo unspecified)	0	6	5	-3	-4	-3
Cc1ccc(S(=O)(=O)NCCOc2nc(N(C)C)nc(N(C)C)n2)cc1	0	-3	-2	-2	-2	2
COC(=O)c1csc(S(=O)(=O)N2CCCCC2)c1OC	1	-7	1	-5	-11	1
COc1ccc(S(=O)(=O)N2CCCCC2)cc1NC(=O)CCNC(=O)c1ccccc1Cl	1	8	32*	-2	-2	28
COc1cccc(/C=C/C(=O)OCC(=O)NC2CCCCCCC2)c1	-1	2	·	6	-3	·
CCOCCCN(CCC#N)C(=O)C1CCN(S(=O)(=O)c2ccc(-n3cnnn3)cc2)CC1	1	-1	3	-1	-5	2
CCOC(=O)C(=O)Cc1nc2ccccc2s1	1	46*	-8	0	-70	-6
N=c1oc2c3c4c(cc2cc1C(=O)Nc1ccccc1)CCCN4CCC3	-1	88*	165*	-5	6	191*
CCOC(=O)C1=CC[C@@H](c2ccccc2C(F)(F)F)N(S(=O)(=O)c2ccc(C)cc2)[C@H]1c1ccc(C#N)cc1	·	·	·	·	0	·
CCOc1ccc(C(=O)OCC(=O)NCCCc2ccccc2)cc1	1	6	116*	1	8	-1
N#Cc1ccsc1NC(=O)CSc1ncn[nH]1	-2	-4	4	-6	15	4
CN(Cc1ccon1)C(=O)CC1C(=O)NCCN1Cc1ccc(Cl)c(F)c1 (stereo unspecified)	3	25	36*	-5	8	35
O=C(NCc1cccc(C(F)(F)F)c1)c1cccc2c1C(=O)c1ccc(N3CCC(Cc4ccccc4)CC3)cc1S2(=O)=O	9	128*	·	-2	-132	·
O=Cc1sc([O-])nc1-[n+]1ccc2ccccc2c1	·	22	47*	·	·	41*
CC1(C(=O)NCc2ccco2)Cc2c(-c3ccc(C(N)=O)cc3)ccnc2O1 (stereo unspecified)	·	·	·	·	-9	·
CC(=O)CSc1nc2cc3c(cc2cc1C#N)OCCO3	-1	-14	34*	-4	-13	42*
O=C(/C=C/c1cccs1)N1CCC2(CC1)Oc1ccc(Cl)cc1C(=O)C21CC(c2ccc(Cl)cc2)=NO1 (stereo unspecified)	-2	9	3	-6	16	0
COc1ccc(C2C(C(=O)c3ccco3)=C(O)C(=O)N2c2nnc(C)s2)cc1 (stereo unspecified)	5	24	26	-2	1	32
O=C(NCCc1ccc(Cl)cc1)C1CCC(=O)N(C2CCCCCC2)C1 (stereo unspecified)	0	1	135*	1	-6	2
N#CCN1CCC(c2cc(-c3ccco3)n[nH]2)CC1	·	29	38*	·	·	33
CC(=O)Nc1cccc2c1C(=O)N(c1ccccc1C)C2=O	0	0	7	-6	5	-2
Cc1ccc2c(c1)C(=O)N1c3cc(C)c(C)cc3NC(=O)C1C(=O)N2 (stereo unspecified)	·	·	·	·	-11	·
Cc1cc(C)n(Cc2ccc(C(=O)N/N=C/c3ccc(-c4ccc([N+](=O)[O-])cc4)o3)o2)n1	2	-4	50*	4	-19	43*
Cc1ccc(-c2csc(N3CCN(CCCn4c(-c5ccncc5)nc5ccccc54)CC3)n2)cc1	-1	-3	-2	-5	1	4
C[C@H](CO)N1C[C@H](C)[C@@H](CN(C)C(=O)C2CC2)OCc2cnnn2CCCC1=O	·	·	·	·	-2	·
SMILES	LANA DNA inh	GLD-1 RNA inh	Bcl-xL primary	Keap1-Nrf2 PPI	E coli Lon inh	MCL1 BIM primary
COc1ccc(OCCCC(=O)OCC(=O)N2CCN(S(=O)(=O)c3ccc(C)cc3C)CC2)cc1	-1	·	·	-3	-6	·
NC(=O)[C@@H]1[C@@H]2C(=O)N(c3ccc(F)cc3)C(=O)[C@@H]2[C@H]2C=Cc3ccccc3N21	·	20	34*	·	2	32
CCN(CC)CCCNc1cc(C)c(C#N)c2nc3ccccc3n12	·	·	·	·	-9	·
COC(=O)C1=C(O)/C(=C\c2cc(C)n(-c3ccccc3C)c2C)N=C1C	3	27	42*	-1	-7	44*
CCOc1cc(/C=C2/NC(=O)N(Cc3ccccc3F)C2=O)ccc1O	0	-5	3	-6	0	0
CC(=O)[C@@H]1[C@@H](C(=O)c2ccccc2)[C@]2(C(=O)Nc3ccccc32)[C@H]2C=Cc3cc(F)ccc3N12	2	6	20	2	2	15
CC(C)Cn1cnc2c(SCc3ccccc3Cl)nc(N)nc21	-2	·	·	3	4	·
Cc1ccc(C)c(N2CCN(C(=O)c3ccc(N4CCCC4=O)cc3)CC2)c1	0	12	130*	-5	-8	9
CC(=O)NC12CC3CC(C1)CC(C(=O)OCC(=O)Nc1ncc(Cl)c(C)c1Cl)(C3)C2	2	14	37*	0	-1	36
COc1ccc(/C=N\NC(=O)COc2ccc(C(C)(C)C)cc2)cc1Cn1nc(C)cc1C	-2	-9	1	-6	-6	-5
CCN(CC)c1ccc(/C=C/c2cccc[n+]2C)c(OC)c1	-47	42*	-13	-135	-267	-50
Cc1ccc(NC(=O)c2cc3ccccc3oc2=N)cc1	0	-2	-1	0	12	-10
Cc1ncccc1C(=O)N1CCCC(c2cc(C(=O)Nc3ccc(C(C)(C)C)cc3)no2)C1 (stereo unspecified)	·	·	·	·	-4	·
CC(C)(C)OC(=O)[C@H](Cc1ccccc1)NC(=O)c1[nH]cnc1C(=O)Nc1ccccc1F	·	·	·	·	-3	·
C=C(C)C(=O)Nc1cccc(C2=NOC3(C2)C[C@@H](C(N)=O)N(C(=O)/C(C)=C/C)C3)c1 (stereo partly specified)	85*	1	-1	-1	0	-36
COc1ccccc1CC(=O)NCc1csc(-c2cccs2)n1	·	4	8	·	-4	4
C=CC1=C2C=C(C3CC3)N(CCCN(CC)CC)C=C2C(=O)C(C)(OC(=O)c2ccco2)C1=O (stereo unspecified)	2	15	41*	3	26	39
CC(=O)c1c(-c2ccccc2)c2cc(Cl)ccc2n(C)c1=O	2	0	0	-4	-10	0
COc1ccc(C(NC(=O)c2cccnc2)c2cc(Cl)c3cccnc3c2O)cc1OC (stereo unspecified)	0	0	18	-7	35*	22
CCC(C(=O)NCCCN1CCCC1=O)n1c2ccccc2c2nc(=O)cc(C)n21 (stereo unspecified)	-1	2	2	-6	1	3
Cc1ccccc1-n1c(=O)cc(NCC2CCCO2)[nH]c1=O (stereo unspecified)	-1	11	36*	3	-6	17
